Compounds with a hit are over-represented: about 1.9% of the library has one in this group of screens.
aDG glyco act: activators of alpha-DG glycosylation, primary screen, uHTS, Pro5-aDG cells, AlphaScreen. alpha-DG glycosylation AlphaScreen (IIH6); 0% Pro5, 100% B10-LARGE cell signal. hit rate 0.22% among 360,000. activation, % at 10 µM. AID 624168, 2012;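 active means activation of at least 8% versus controls, or a plate z-score of at least 8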;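 further: Pro5 are CHO cells carrying HIG-tagged alpha-DG that lacks glycosylation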
EBNA-1 inhibitor: EBNA-1 DNA-binding inhibitors, primary screen, biochemical, fluorescence polarization | AID 1950, 2009 | hit rate 0.34% among 300,000 | inhibition, % at 14.8 µM; in the data active means inhibition above about 28%
NCF1 inh: p47phox/p22phox peptide binding inhibitors, primary screen, biochemical, uHTS, NADPH oxidase regulatory subunit | Neutrophil cytosol factor 1 (Homo sapiens), P14598 | hit rate 0.53% among 220,000 | inhibition, % at 24.7 µM | AID 1274, 2008 | fluorescence polarization, 2 h;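 active means inhibition above about 30%, limit read from the data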;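 further: 0% = p47phox with labelled peptide and 100% = labelled peptide alone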
Target sequence (P14598 whole entry, looked up): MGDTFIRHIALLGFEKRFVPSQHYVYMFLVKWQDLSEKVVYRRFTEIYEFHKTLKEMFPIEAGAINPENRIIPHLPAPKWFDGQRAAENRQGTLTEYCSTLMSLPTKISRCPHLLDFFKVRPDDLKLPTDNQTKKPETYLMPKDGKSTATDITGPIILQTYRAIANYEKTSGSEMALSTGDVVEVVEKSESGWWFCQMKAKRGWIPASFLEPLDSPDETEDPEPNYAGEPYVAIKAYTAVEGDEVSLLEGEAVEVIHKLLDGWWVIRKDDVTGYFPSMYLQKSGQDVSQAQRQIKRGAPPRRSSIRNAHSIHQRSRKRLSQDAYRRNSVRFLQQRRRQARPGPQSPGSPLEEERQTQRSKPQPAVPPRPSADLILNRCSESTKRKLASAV
NR1D1 modulator: modulators of Rev-erb alpha DNA binding, primary screen, biochemical, FITC-DNA, fluorescence polarization, uHTS; hit rate 0.79% among 370,000; activity, % at 10 µM; AID 1259318, 2017; Rev-erbα–FITC-DNA binding, 90 min;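 active means activity above about 14%, limit read from the data; passing the limit was not always enough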;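 further: 0% = DMSO wells with 35 nM protein and 100% = DMSO wells with 750 nM protein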
ZTA DNA inh: counter-screen for EBNA-1 inhibitors: inhibitors of Epstein-Barr virus ZTA; P03206; ZTA-DNA binding, fluorescence polarization; inhibition, % at 11 µM; hit rate 0.15% among 320,000; AID 2234; in the data active means inhibition above about 33%
Target sequence (P03206 whole entry, looked up): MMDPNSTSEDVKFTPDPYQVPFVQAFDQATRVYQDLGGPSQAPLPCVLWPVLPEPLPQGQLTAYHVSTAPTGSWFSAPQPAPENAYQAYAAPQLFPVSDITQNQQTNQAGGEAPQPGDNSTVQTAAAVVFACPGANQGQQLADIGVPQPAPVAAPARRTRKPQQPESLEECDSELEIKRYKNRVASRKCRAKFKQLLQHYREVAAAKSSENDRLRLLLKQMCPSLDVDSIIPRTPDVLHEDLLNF
PG9 Ab binder: binders of HIV-1 gp120 antibody PG9, primary screen, biochemical, TR-FRET. HIV-1 gp120 / PG9 antibody interaction. TR-FRET gp120-PG9 antibody binding. inhibition, % at 6.7 µM. hit rate 0.43% among 360,000; in the data active means inhibition above about 8.5%
NR1D1 mod conf: modulators of Rev-erb alpha DNA binding, confirmation, biochemical, FITC-DNA, fluorescence polarization, single point; shares compounds with NR1D1 modulator; 90 min; activation, % at 25 µM; hit rate 61% among 3,000; AID 1259319, 2017;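 active means activation at or above a set limit, or at least 3 SD above the negative control mean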;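 further: 0% = 35 nM protein with DMSO and 100% = 750 nM protein high control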
RORg counter: modulation of RORgamma DNA binding, dose response, counter-screen for Rev-erb alpha modulator project, biochemical, fluorescence polarization, FITC-DNA. shares compounds with NR1D1 modulator. purified RORgamma protein-FITC-DNA binding. IC50, µM. hit rate 8% among 910. AID 1259320, 2017;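 active means Compounds whose fitted half-maximal concentration for disrupting protein-DNA binding is below 10 micromolar; the record names Rev-erb in its text, so the target is in doubt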
Active calls of the source: *; i = inactive; . = no result given.

SMILES	aDG glyco act	EBNA-1 inhibitor	NCF1 inh	NR1D1 modulator	ZTA DNA inh	PG9 Ab binder	NR1D1 mod conf	others
CCC[C@H]1[C@@H](N(C)Cc2ccccc2)CC[C@@]23CCCN2C(=O)CCC[C@@H]13	.	.	.	13	.	.	.
Cc1ccc(C(=O)OCC(=O)N2CCC(c3ccccc3)=N2)c(C)c1	0	4	.	-1	-8	-1	.
CCn1c(/C=C/c2c(C)[nH]c3ccccc23)nc2ccccc2c1=O	0	4	-61	59*	14	-1	29*
COc1cc(OC)cc(C(=O)N(Cc2ccco2)c2c(N)n(Cc3ccccc3)c(=O)[nH]c2=O)c1	0	.	.	17*	.	-2	-4
CC1(C)O[C@@H]2CC3C4CCC5=CC(=O)C=C[C@]5(C)[C@@]4(F)[C@@H](O)C[C@]3(C)[C@]2(C(=O)CO)O1 (stereo not given in full)	.	.	.	0	.	.	.
O=C(CCCC(=O)OCC(=O)c1cccs1)Nc1ccc(Oc2ccccc2)cc1	0	-12	-31	68*	-8	0	48*	RORg counter=>40
CCc1ccc(-n2c(SCC(=O)c3ccc4c(c3)NC(=O)CO4)nc3ccccc3c2=O)cc1	0	0	12	13	-10	1	.
Cc1ccc(NC(=O)C2CCCN(S(=O)(=O)c3ccc4c(c3)oc(=O)n4C)C2)nc1 (stereo not given)	0	6	-5	4	5	0	.
COc1ccc(-n2nc(C(=O)NCC(=O)Nc3ccccn3)c3ccccc3c2=O)cc1	0	-10	-1	42*	-8	1	18*
CCN1/C(=C2\OC(=S)N(C)C2=O)C=Cc2ccccc21	0	-7	-84	6	-5	-1	.
O=C(NNc1c2ccccc2nc2ccccc12)c1ccc(O)cc1	0	-6	-13	9	3	-17	.
COc1c(O)cccc1[C@@H](O)C1CCN(CCc2ccc(F)cc2)CC1	0	-6	.	19*	-3	1	6
CCCCNc1nc2c(-c3ccccc3)nnn2c2ccccc12	0	-9	-17	50*	-4	0	22*
COC(=O)Cn1c(C)c(/C=C/c2cc[n+](C)cc2)c2ccccc21	0	.	.	154*	.	-10	114*	RORg counter=>40
COc1ccccc1Sc1nc(-c2ccccn2)ncc1OC	4	-15	-10	3	-5	-2	.
Cc1cc2n(n1)C(c1cn(-c3ccccc3)nc1C)Nc1ccccc1-2 (stereo not given)	0	4	-3	29*	15	0	5
COc1cc(/C=C2\SC(=O)N(CCNC(=O)c3sc4cc(F)ccc4c3Cl)C2=O)cc(OC)c1OC	0	-8	.	72*	-11	1	32*	RORg counter=i
Cc1cccc(-c2cccc3c4c([nH]c23)[C@@H]2C[C@H](N(C)C(=O)c3cccc(Cl)c3)[C@H]([C@H](C)O)CN2CC4)c1	.	.	.	-2	.	.	.
CCc1nc(SCC(=O)N2CCCc3ccccc32)c2oc3ccccc3c2n1	0	0	-2	-5	2	0	.
O=C(Cn1nnc2c(cnn2-c2ccccc2)c1=O)NCc1cccs1	0	-9	-11	-6	-11	-2	.
COc1ccc(CC(=O)Nc2ccc(-c3noc(-c4ccccc4OC)n3)cc2)cc1	0	20	0	36*	-7	7	55*	RORg counter=i
CCOC(=O)c1nn(-c2ccccc2F)c2nc(-c3ccco3)c(C#N)c(=O)n12	0	4	-16	14	-23	-1	.
COc1ccc(-c2cc(=O)c3c(O)cc(O[C@@H]4O[C@H](CO[C@H]5O[C@H](C)[C@@H](O)[C@H](O)[C@@H]5O)[C@@H](O)[C@H](O)[C@H]4O)cc3o2)cc1O	.	.	.	4	.	.	.
COc1ccc(-n2nc(C(=O)NCC(=O)N3CCN(c4ccccc4F)CC3)c3ccccc3c2=O)cc1OC	0	-9	.	-5	5	1	.
COc1ccc(-c2cc3c(=O)n(CC(=O)Nc4ccc(C(C)=O)cc4)ncn3n2)cc1	0	-6	.	34*	-18	-2	41*	RORg counter=>40
SMILES	aDG glyco act	EBNA-1 inhibitor	NCF1 inh	NR1D1 modulator	ZTA DNA inh	PG9 Ab binder	NR1D1 mod conf	others
Cc1cc(Br)c2nc(-c3cccc(Br)c3)c(Cc3cccc(Cl)c3)n2c1	.	.	.	18*	.	6	7
CC(=O)Nc1ccc(S(=O)(=O)Nc2ccn(Cc3ccccc3Cl)n2)cc1	0	.	.	15*	.	-2	-3
NS(=O)(=O)c1ccc(CCNC(=O)CSc2nc3ccsc3c(=O)n2CCCCCC(=O)O)cc1	0	-8	4	-1	1	-1	.
N#Cc1c(N)nc(-c2ccccc2)nc1-c1ccccc1	0	-8	-7	4	14	2	.
O=C(c1ccccc1C(F)(F)F)N1CCC(Oc2cccnc2)CC1	.	.	.	-5	.	.	.
CC/C=C(\C(=O)N[C@@H]1C(=O)N2C(C(=O)OCOC(=O)C(C)(C)C)=C(COC(N)=O)CS[C@H]12)c1csc(N)n1	.	.	.	-4	.	.	.
CC1(C)S[C@@H]2[C@@H](N3C(=O)[C@@H](c4ccccc4)NC3(C)C)C(=O)N2[C@H]1C(=O)O	.	.	.	-6	.	.	.
Cc1cc(O)c(/C=N/Nc2cccc(Cl)c2)c(=O)o1	0	2	-19	-8	10	-2	.
O=C(COc1ccc(Cl)cc1)Nc1cccc(-c2ccc(N3CCOCC3)nn2)c1	0	0	.	20*	-7	5	12
Cc1ccc(-c2nc3ccccc3nc2-c2ccccc2)cc1	0	6	.	7	-12	3	.
O=C1C[C@H](c2ccc3ccccc3c2)N=C2N1/C(=C\c1ccccc1)[C@@H](c1ccccc1C(F)(F)F)N2Cc1ccc2c(c1)OCO2	.	.	.	4	.	.	.
COc1ccccc1C(=O)NNC(=O)c1cccc(Cl)c1	1	2	-7	29*	-14	0	9
COC(=O)c1ccsc1NC(=O)c1ccc2c(c1)OCCO2	0	5	1	8	-2	0	.
CCCCNc1ccc2c3c(cccc13)C(=O)N(CCCC)C2=O	2	.	-8	108*	.	2	128*	RORg counter=>40
Cc1ccc(-c2csc3nc[nH]c(=S)c23)cc1C	2	-6	-16	24*	-6	-1	32*	RORg counter=>40
COc1cccc(NC(=O)Cn2nnc(C(=O)NCCc3ccccc3)c2N)c1	0	18	.	20*	0	-3	5
COc1cccc(C(=O)CSc2nnc(-c3cc(OC)cc(OC)c3)o2)c1	0	4	-5	27*	2	-1	36*	RORg counter=>40
CCN1CCN(C(=O)c2cc(-c3cccnc3)nc3ccc(Br)cc23)CC1	0	0	9	7	-10	7	.
CCn1c2ccccc2n2c(=O)c(=O)n(CC(=O)Nc3ccc(C(C)C)cc3)nc12	0	3	-15	31*	-16	-1	4
N#CCc1ccc(OC[C@@H](O)CN2CCC(C(O)(c3ccccc3)c3ccccc3)CC2)cc1	.	.	.	3	.	.	.
Cc1c(Cl)cccc1Nc1nc(N)nc(CN2CCc3ccccc3C2)n1	0	6	-9	6	4	2	.

Screening results: PubChem, several laboratories
